Results from PubChem BioAssay (EPA / NIEHS).
Inconclusive results are not listed. The source made the active and inactive calls. How the source made its calls, unless noted: active means hit-call score of the fitted dose curve at least 0.9, where 1 is the maximum; inactive means score below 0.9.

Tests used:
[1] = target: Hepatocyte nuclear factor 4-alpha (Homo sapiens) (UniProt P41235); assay: ATG_HNF4a_TRANS: Attagene TRANS-FACTORIAL HepG2 Assay for human Hepatocyte Nuclear Factor 4 alpha (HNF4a) (AID 2282982; active means hit-call score of the fitted dose curve at least 0.9, where 1 is the maximum); settings: HepG2 HNF4a transactivation reporter, mRNA readout
Procedure, shortened: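 Readout is fluorescent reporter-transcript fragments resolved by capillary electrophoresis after RT-PCR from HepG2 cells dosed for 24 h. Cells carried transfected GAL4-UAS reporter constructs measuring exogenous NR-GAL4 chimera activity; DMSO served as baseline.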

[2] = ATG_M_06_TRANS: Attagene TRANS-FACTORIAL HepG2 Assay for M06 Transcription Factor (Internal Marker) (AID 2282983; active means hit-call score of the fitted dose curve at least 0.9, where 1 is the maximum;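 further: reporter transcript level by RT-PCR then capillary electrophoresis fluorescence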); settings: HepG2 Attagene TRANS M06 internal marker reporter
Procedure, shortened: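 Internal-marker background readout from a multiplexed TRANS reporter system in HepG2; 24 h dosing; mRNA induction quantified by RT-PCR plus capillary electrophoresis fluorescence; DMSO as negative control and baseline.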

[3] = ATG_M_32_TRANS: Attagene TRANS-FACTORIAL HepG2 Assay for M32 Transcription Factor (Internal Marker) (AID 2282984; active means hit-call score of the fitted dose curve at least 0.9, where 1 is the maximum;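 further: transcript level of a background control reporter unit measured by RT-PCR and capillary electrophoresis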); settings: HepG2 Attagene TRANS M32 internal marker reporter
Procedure, shortened: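 Measures reporter mRNA induction in human HepG2 liver cells after 24 h chemical treatment. Transcripts from transiently transfected GAL4-UAS reporter units are amplified, fluorescently labelled and sized by capillary electrophoresis; gain of signal relative to DMSO.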

[4] = target: Nuclear receptor subfamily 4 group A member 2 (Homo sapiens) (UniProt P43354); assay: ATG_NURR1_TRANS: Attagene TRANS-FACTORIAL HepG2 Assay for human Nuclear Receptor Related Protein 1 (NURR1) (AID 2282985; active means hit-call score of the fitted dose curve at least 0.9, where 1 is the maximum); settings: HepG2 Attagene TRANS reporter, mRNA readout
Procedure, shortened: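 Transient transfection of HepG2, human liver cells, with multiple GAL4-UAS reporter transcription units. Cells dosed 24 h, RNA isolated, reverse-transcribed, PCR-amplified, FAM-labelled, HpaI-digested, sized by capillary electrophoresis. DMSO served as negative control.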

[5] = target: Transcriptional activator Myb (Homo sapiens) (UniProt P10242); assay: ATG_Myb_CIS: Attagene CIS-FACTORIAL HepG2 Assay for human Myeloblastosis (Myb) Proto-Oncogene Transcription Factor (AID 2282986); settings: HepG2 Attagene CIS-FACTORIAL Myb reporter transcription; actives raise or lower the signal
Procedure, shortened: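 Multiplexed cis-reporter system in HepG2: transient transfection, 24 h treatment, mRNA readout by RT-PCR and capillary electrophoresis. Both increases and decreases are scored versus DMSO negative control.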

[6] = target: Nuclear respiratory factor 1 (Homo sapiens) (UniProt Q16656); assay: ATG_NRF1_CIS: Attagene CIS-FACTORIAL HepG2 Assay for human Nuclear Respiratory Factor 1 (NRF1) Orphan Gene (AID 2282987); settings: HepG2 NRF1 cis-element reporter, Attagene multiplex; actives raise or lower the signal
Procedure, shortened: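 Endogenous factor activity was captured via cis-element-driven reporter transcripts in HepG2 cells. Following 24 h chemical treatment, transcripts were quantified by RT-PCR and capillary electrophoresis.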

[7] = ATG_NFI_CIS: Attagene CIS-FACTORIAL HepG2 Assay for human Nuclear Factor I (NFI) (AID 2282989); settings: HepG2 cis-regulatory reporter, NFI response element transcription; actives raise or lower the signal
Procedure, shortened: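 After transient transfection of HepG2 with cis-promoter reporter constructs and 24 h dosing, RNA is reverse-transcribed, amplified, 6-FAM end-labelled and HpaI-digested before capillary analysis. Bidirectional curve fitting against DMSO.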

[8] = target: Myc proto-oncogene protein (Homo sapiens) (UniProt P01106); assay: ATG_Myc_CIS: Attagene CIS-FACTORIAL HepG2 Assay for human Myelocytomatosis (Myc) Proto-Oncogene Transcription Factor (AID 2282990); settings: HepG2, Attagene cis-reporter transcription factor activity; actives raise or lower the signal
Procedure, shortened: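 HepG2, transient MRTU transfection (cis promoters, endogenous TFs); 24 h dosing; TriZol RNA → oligo(dT) RT → PCR → 6-FAM primer extension → HpaI cut → CE. Bidirectional fit vs DMSO.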

[9] = ATG_NF_kB_CIS: Attagene CIS-FACTORIAL HepG2 Assay for human Nuclear Factor Kappa B (NF-kB) (AID 2282991); settings: HepG2 Attagene cis-factorial NF-kB reporter mRNA; actives raise or lower the signal
Procedure, shortened: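 After 24 h compound incubation, transfected HepG2 cells yield total RNA; reporter cDNA is PCR-amplified, end-labelled with 6-FAM, HpaI-digested and analysed on a genetic analyser. Endogenous factor activity, DMSO-referenced bidirectional fit.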

[10] = ATG_NRF2_ARE_CIS: Attagene CIS-FACTORIAL HepG2 Assay for human Nuclear Factor Erythroid 2 Related Factor 2 (NFR2) response to Antioxidant Response Elements (ARE) (AID 2282992); settings: HepG2 Attagene ARE/NRF2 reporter, transcription factor activity; actives raise or lower the signal
Procedure, shortened: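 Cis-factorial assay: transfected HepG2 reporter library, 24 h dosing, mRNA readout via RT-PCR/CE; DMSO-referenced bidirectional analysis.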

[11] = ATG_Oct_MLP_CIS: Attagene CIS-FACTORIAL HepG2 Assay for human Octamer-Binding Transcription Factor (Oct) (AID 2282993); settings: HepG2 Attagene cis-factorial Oct reporter, mRNA; actives raise or lower the signal
Procedure, shortened: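 Cells of the HepG2 line express promoter-controlled reporter sequences whose mRNA levels, after 24 h treatment, are measured by RT-PCR and capillary electrophoresis. Increases and decreases are scored relative to DMSO.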

[12] = target: Cellular tumor antigen p53 (Homo sapiens) (UniProt P04637); assay: ATG_p53_CIS: Attagene CIS-FACTORIAL HepG2 Assay for human p53 Transcription Factor (AID 2282994); settings: HepG2 p53 cis-element reporter, Attagene mRNA; actives raise or lower the signal
Procedure, shortened: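 Using HepG2 hepatoma cells carrying cis-acting multiplexed reporters, mRNA induction is detected after a 24 h exposure. Gain- and loss-of-signal responses are fitted relative to DMSO-treated cells.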

[13] = target: human Peroxisome Proliferator-activated Receptor alpha (PPARa), PPARA (gene 5465) (UniProt Q07869); assay: ATG_PPARa_TRANS: Attagene TRANS-FACTORIAL HepG2 Assay for human Peroxisome Proliferator-activated Receptor alpha (PPARa) (AID 2283001; active means hit-call score of the fitted dose curve at least 0.9, where 1 is the maximum;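 on AC50: potency for gain of reporter signal over DMSO so agonist or activator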)
Procedure, shortened: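 Read-out is fluorescence of reporter cDNA fragments resolved by capillary electrophoresis after RT-PCR. Human HepG2 liver cells carried transfected PPARa-Gal4 chimera and GAL4-UAS reporter units, treated 24 h; activity scored as increase over DMSO.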

[14] = target: human Retinoic Acid Receptor beta (RARb), RARB (gene 5915) (UniProt P10826); assay: ATG_RARb_TRANS: Attagene TRANS-FACTORIAL HepG2 Assay for human Retinoic Acid Receptor beta (AID 2283004; active means hit-call score of the fitted dose curve at least 0.9, where 1 is the maximum)
Procedure, shortened: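 Fluorescent capillary-electrophoresis detection of GAL4-UAS reporter mRNA defines the endpoint, with induction over DMSO-treated wells scored as activity. Transiently transfected human hepatoma HepG2 cells expressing exogenous NR–Gal4 proteins are exposed to test chemicals for 24 h.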

[15] = target: human Peroxisome Proliferator-activated Receptor delta (PPARd), PPARD (gene 5467) (UniProt Q03181); assay: ATG_PPARd_TRANS: Attagene TRANS-FACTORIAL HepG2 Assay for human Peroxisome Proliferator-activated Receptor delta (PPARd) (AID 2283002; active means hit-call score of the fitted dose curve at least 0.9, where 1 is the maximum)
Procedure, shortened: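 Transient HepG2 transfection (multiple GAL4-UAS RTUs, chimeric receptor-Gal4); 24 h dosing; total RNA → oligo(dT) RT → PCR → 6-FAM primer extension → HpaI cut → CE. Positive direction vs DMSO.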

[16] = BSK_3C_TissueFactor: BioMAP Diversity Plus: 3C Assay for Tissue Factor Biomarker Activity (AID 2282997); settings: BioMAP 3C HUVEC, tissue factor biomarker readout; actives raise or lower the signal
Procedure, shortened: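 Endothelial monolayers (human umbilical vein, primary) are dosed, incubated 24 h, and assayed for Tissue Factor by ELISA; DMSO serves as negative control for bidirectional fitting.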

[17] = BSK_3C_uPAR: BioMAP Diversity Plus: 3C Assay for Urokinase-type plasminogen activator receptor (uPAR) Biomarker Activity (AID 2282998); settings: BioMAP 3C HUVEC, uPAR biomarker ELISA; actives raise or lower the signal
Procedure, shortened: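 Endothelial primary cells of human umbilical vein origin received test chemical; 24 h later uPAR was assayed by ELISA. Fitting was bidirectional, DMSO as negative control.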

[18] = BSK_3C_VCAM1: BioMAP Diversity Plus: 3C Assay for Vascular cell adhesion molecule 1 (VCAM1) Biomarker Activity (AID 2282999); settings: BioMAP 3C HUVEC, VCAM1 ELISA, cytokine-stimulated; actives raise or lower the signal
Procedure, shortened: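 Endothelial cells from human umbilical vein are treated with test chemical. At 24 h, VCAM-1 is measured by ELISA, and responses in either direction are fitted relative to DMSO.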

[19] = BSK_4H_Eotaxin3: BioMAP Diversity Plus: 4H Assay for Eotaxin 3 Biomarker Activity (AID 2283000); settings: primary human endothelial cells (HUVEC); actives raise or lower the signal;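 further: CCL26 protein level quantified by ELISA in parallel with SRB cytotoxicity check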
Procedure, shortened: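 ELISA quantitation of CCL26 (Eotaxin-3) protein from chemically dosed human vascular endothelial cells at 24 h; increases and decreases both scored relative to DMSO-treated baseline.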

[20] = read-out: Intercellular Adhesion Molecule 1 (ICAM1), ICAM1 (gene 3383); assay: BSK_3C_ICAM1: BioMAP Diversity Plus: 3C Assay for Intercellular Adhesion Molecule 1 (ICAM1) Biomarker Activity (AID 2283003); settings: primary human endothelial cells (HUVEC); actives raise or lower the signal
Procedure, shortened: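 ICAM-1 levels measured by ELISA after HUVEC cultures in the 3C system had been dosed for 24 h. Gain or loss of signal relative to DMSO was fitted in both directions.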

Measured: AC50

Sequence of Myc proto-oncogene protein (Homo sapiens) (P01106 whole entry, looked up): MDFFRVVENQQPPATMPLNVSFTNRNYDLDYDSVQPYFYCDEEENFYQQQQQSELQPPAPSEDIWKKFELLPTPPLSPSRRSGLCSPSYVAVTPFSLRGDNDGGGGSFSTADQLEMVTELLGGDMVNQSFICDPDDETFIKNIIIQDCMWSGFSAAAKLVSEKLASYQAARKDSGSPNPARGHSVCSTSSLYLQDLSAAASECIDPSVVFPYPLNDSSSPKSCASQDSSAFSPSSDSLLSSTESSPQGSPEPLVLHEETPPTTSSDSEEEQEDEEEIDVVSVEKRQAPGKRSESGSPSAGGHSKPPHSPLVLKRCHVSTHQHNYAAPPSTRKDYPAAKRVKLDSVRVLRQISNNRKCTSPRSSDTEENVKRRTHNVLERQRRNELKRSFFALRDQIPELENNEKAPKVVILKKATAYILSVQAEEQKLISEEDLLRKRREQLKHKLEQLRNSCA
Sequence of Cellular tumor antigen p53 (Homo sapiens) (P04637 whole entry, looked up): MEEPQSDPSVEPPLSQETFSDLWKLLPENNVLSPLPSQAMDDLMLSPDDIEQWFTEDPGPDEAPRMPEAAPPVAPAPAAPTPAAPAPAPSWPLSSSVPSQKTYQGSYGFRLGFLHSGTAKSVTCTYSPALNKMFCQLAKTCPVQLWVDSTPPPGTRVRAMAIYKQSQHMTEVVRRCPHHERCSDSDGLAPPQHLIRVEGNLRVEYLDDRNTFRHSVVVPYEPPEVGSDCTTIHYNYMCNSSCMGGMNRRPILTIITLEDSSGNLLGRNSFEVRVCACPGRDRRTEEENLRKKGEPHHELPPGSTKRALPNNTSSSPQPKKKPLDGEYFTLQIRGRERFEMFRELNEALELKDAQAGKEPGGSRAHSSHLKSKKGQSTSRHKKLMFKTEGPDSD
Sequence of Nuclear receptor subfamily 4 group A member 2 (Homo sapiens) (P43354 whole entry, looked up, the tested form may be a part): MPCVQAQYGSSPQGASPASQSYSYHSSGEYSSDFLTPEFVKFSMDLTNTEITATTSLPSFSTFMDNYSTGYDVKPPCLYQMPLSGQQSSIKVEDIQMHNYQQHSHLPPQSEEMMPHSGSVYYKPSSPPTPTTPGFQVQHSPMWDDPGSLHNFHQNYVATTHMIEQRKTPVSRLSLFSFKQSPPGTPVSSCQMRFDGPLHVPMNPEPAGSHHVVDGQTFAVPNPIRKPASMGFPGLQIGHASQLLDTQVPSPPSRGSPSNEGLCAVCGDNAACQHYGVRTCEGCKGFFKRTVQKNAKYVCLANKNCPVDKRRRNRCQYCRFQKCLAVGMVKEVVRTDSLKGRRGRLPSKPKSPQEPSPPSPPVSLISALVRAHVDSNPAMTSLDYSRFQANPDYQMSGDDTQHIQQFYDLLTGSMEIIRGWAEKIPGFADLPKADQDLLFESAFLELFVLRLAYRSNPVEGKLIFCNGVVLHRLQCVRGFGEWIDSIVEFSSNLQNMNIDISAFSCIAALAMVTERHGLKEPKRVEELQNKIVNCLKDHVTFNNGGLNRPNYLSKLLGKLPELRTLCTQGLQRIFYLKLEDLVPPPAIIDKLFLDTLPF
Sequence of human Peroxisome Proliferator-activated Receptor delta (PPARd), PPARD (gene 5467) (Q03181 whole entry, looked up, the tested form may be a part): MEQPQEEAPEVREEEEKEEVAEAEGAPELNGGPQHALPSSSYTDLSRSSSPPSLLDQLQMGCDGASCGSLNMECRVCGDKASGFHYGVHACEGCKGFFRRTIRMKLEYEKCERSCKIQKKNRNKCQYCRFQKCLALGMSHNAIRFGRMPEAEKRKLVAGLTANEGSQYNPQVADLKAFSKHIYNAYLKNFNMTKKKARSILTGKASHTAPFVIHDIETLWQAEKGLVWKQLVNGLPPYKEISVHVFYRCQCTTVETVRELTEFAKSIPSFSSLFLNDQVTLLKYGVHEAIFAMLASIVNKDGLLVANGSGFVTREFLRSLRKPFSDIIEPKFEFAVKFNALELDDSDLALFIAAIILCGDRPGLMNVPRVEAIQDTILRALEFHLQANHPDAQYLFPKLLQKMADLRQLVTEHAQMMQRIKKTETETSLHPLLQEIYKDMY
Sequence of human Peroxisome Proliferator-activated Receptor alpha (PPARa), PPARA (gene 5465) (Q07869 whole entry, looked up, the tested form may be a part): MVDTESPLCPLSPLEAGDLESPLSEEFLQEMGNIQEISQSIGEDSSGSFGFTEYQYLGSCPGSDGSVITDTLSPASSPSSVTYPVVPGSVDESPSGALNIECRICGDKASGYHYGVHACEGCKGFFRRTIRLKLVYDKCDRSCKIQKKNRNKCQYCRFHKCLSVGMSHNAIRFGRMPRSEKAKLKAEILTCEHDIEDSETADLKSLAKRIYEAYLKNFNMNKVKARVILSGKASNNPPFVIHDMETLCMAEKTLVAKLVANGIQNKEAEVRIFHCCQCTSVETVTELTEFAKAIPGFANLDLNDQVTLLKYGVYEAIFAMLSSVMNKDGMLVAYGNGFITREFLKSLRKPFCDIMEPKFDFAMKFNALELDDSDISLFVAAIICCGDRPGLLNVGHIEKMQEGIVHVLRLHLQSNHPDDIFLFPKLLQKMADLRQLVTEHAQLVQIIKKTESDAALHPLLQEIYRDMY
Sequence of Nuclear respiratory factor 1 (Homo sapiens) (Q16656 whole entry, looked up): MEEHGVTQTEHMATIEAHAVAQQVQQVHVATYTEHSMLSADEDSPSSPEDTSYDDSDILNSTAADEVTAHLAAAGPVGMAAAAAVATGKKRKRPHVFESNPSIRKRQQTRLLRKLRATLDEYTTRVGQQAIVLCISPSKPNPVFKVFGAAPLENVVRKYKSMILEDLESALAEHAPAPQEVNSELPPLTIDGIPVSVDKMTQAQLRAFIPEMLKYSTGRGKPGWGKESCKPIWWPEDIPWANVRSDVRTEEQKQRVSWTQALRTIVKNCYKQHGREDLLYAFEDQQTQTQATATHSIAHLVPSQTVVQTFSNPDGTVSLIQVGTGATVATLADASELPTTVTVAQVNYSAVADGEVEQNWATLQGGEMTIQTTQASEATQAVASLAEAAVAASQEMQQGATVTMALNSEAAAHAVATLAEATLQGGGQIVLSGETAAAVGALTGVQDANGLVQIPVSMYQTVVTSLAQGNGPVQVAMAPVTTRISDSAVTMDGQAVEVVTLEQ
Sequence of Hepatocyte nuclear factor 4-alpha (Homo sapiens) (P41235 whole entry, looked up, the tested form may be a part): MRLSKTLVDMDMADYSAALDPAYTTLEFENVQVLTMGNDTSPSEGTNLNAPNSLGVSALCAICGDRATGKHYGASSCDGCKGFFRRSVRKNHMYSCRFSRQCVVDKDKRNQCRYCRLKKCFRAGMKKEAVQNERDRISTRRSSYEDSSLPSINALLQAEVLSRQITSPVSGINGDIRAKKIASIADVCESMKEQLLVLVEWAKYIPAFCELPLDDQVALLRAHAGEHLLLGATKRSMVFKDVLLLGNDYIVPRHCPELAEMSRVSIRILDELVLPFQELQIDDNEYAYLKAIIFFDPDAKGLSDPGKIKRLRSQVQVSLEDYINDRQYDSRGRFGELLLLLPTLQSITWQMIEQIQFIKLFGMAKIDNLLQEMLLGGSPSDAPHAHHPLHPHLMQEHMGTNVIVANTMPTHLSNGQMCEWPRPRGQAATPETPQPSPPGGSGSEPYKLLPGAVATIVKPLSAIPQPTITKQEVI
Sequence of Transcriptional activator Myb (Homo sapiens) (P10242 whole entry, looked up): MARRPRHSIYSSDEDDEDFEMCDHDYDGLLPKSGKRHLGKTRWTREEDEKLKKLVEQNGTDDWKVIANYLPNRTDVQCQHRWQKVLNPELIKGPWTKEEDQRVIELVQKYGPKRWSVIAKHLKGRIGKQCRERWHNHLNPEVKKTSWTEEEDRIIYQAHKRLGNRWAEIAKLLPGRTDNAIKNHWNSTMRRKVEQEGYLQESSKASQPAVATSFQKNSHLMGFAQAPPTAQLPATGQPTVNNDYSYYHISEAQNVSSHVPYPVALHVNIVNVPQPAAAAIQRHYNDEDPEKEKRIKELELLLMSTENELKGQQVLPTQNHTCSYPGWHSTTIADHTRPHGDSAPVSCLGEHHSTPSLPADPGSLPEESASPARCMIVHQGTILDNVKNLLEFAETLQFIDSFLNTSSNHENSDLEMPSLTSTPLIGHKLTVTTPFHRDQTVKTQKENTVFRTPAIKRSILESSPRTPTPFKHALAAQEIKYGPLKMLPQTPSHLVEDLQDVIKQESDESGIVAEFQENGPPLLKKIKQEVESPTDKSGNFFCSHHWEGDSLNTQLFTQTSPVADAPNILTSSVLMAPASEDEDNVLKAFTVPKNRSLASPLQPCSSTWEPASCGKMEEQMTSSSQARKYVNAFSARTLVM
Sequence of human Retinoic Acid Receptor beta (RARb), RARB (gene 5915) (P10826 whole entry, looked up, the tested form may be a part): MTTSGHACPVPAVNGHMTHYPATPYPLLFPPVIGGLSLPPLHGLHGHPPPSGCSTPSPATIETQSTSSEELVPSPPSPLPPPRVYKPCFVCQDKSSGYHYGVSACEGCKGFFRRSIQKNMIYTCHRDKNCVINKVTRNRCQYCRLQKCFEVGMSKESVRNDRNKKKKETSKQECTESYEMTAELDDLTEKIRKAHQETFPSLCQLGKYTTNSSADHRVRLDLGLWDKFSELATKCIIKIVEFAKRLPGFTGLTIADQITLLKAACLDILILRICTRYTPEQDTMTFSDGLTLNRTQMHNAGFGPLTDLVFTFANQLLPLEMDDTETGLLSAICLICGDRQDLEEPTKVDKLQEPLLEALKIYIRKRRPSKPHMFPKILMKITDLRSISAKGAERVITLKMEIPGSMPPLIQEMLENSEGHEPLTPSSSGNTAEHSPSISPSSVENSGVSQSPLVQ

CN(C)c1ccc(N=O)cc1
active: [9] 6.42 µM | [10] 1.39 µM | [12] 44.6 µM
not listed: [15] | [16] | [17] | [18] | [19] | [20]
inactive: all other assays above

Nc1cccnc1
not listed: [10] | [14] | [16] | [17] | [18] | [19] | [20]
inactive: all other assays above

O=C/C(Cl)=C(/Cl)C(=O)O
active: [9] 35.2 µM | [10] 26.1 µM | [11] 144 µM
not listed: [12] | [14] | [16] | [17] | [18] | [19] | [20]
inactive: all other assays above

COC(=O)c1cc(Oc2ccc(Cl)cc2Cl)ccc1[N+](=O)[O-]
active: [4] 32.3 µM
not listed: [10] | [14] | [16] | [17] | [18] | [19] | [20]
inactive: all other assays above

CNC(=O)CSP(=O)(OC)OC
not listed: [12] | [14] | [16] | [17] | [18] | [19] | [20]
inactive: all other assays above

CCN(CC)C(=O)C(Cl)=C(C)OP(=O)(OC)OC
active: [10] 38.6 µM
not listed: [14] | [15]
inactive: all other assays above

CCOC(=O)OC1=C(c2cc(C)ccc2C)C(=O)NC12CCC(OC)CC2 (centres undefined)
active: [10] 69.8 µM
not listed: [9] | [14] | [15] | [16] | [17] | [18] | [19] | [20]
inactive: all other assays above

ClCCN1CCOCC1
not listed: [6] | [13] | [14] | [16] | [17] | [18] | [19] | [20]
inactive: all other assays above

c1cc[c]([Sb]([c]2ccccc2)[c]2ccccc2)cc1
active: [4] 17.5 µM | [10] 70.3 µM
not listed: [14] | [16] | [17] | [18] | [19] | [20]
inactive: all other assays above

CCC(C)(C#N)N=NC(C)(C#N)CC (centres undefined)
not listed: [8] | [12] | [14] | [15] | [18]
inactive: all other assays above

OCC(c1ccc(Cl)cc1)c1ccc(Cl)cc1
inactive: [1] | [2] | [3] | [5] | [6] | [7] | [8] | [9]
active: [4] 46.3 µM | [10] 43.6 µM | [11] 57.9 µM | [13] 55 µM

NC(=O)CCl
not listed: [10] | [15] | [18]
inactive: all other assays above

CCOP(=S)(OCC)Oc1ccc(Cl)cc1Cl
active: [10] 43.7 µM
not listed: [13] | [14] | [15] | [16] | [17] | [18] | [19] | [20]
inactive: all other assays above

CCOCn1c(-c2ccc(Cl)cc2)c(C#N)c(Br)c1C(F)(F)F
active: [5] 78.8 µM | [7] 48.7 µM | [8] 150 µM | [11] 1.92 µM
inactive: [1] | [2] | [3] | [4] | [10] | [13] | [15]

CC1(C)[C@H](C(=O)O[C@H](C#N)c2cccc(Oc3ccccc3)c2)[C@@H]1/C=C(\Cl)C(F)(F)F
not listed: [6] | [13] | [14] | [18]
inactive: all other assays above

O=C(Nc1ccc(Br)cc1)c1cc(Br)cc(Br)c1O
active: [7] 2.27 µM | [11] 5.3 µM | [12] 100 µM | [13] 4.97 µM
inactive: [1] | [2] | [3] | [4] | [5] | [6] | [8] | [9]

Cl[C@H]1OCCO[C@@H]1Cl
not listed: [4] | [14] | [15] | [16] | [17] | [18] | [19] | [20]
inactive: all other assays above
